The source of these data is PubChem BioAssay (Tox21).

Each structure is given as a SMILES string. A number with no mark means an inactive call. Inconclusive results are not listed. Activity calls are given as the source filed them. Unless noted, calls follow the shape of the dose curve; as a rule, active = well fitted curve in the direction sought with a large enough effect in the repeat runs; inconclusive = weak or mixed curves; inactive = no such curve, though single readings can be large; an effect the other way counts as inactive or inconclusive.

Test [1] can be described thus: qHTS assay to test for compound auto fluorescence at 535 nm (green) in HEK293 cells (AID 720680). (qHTS replaces the single test concentration by a dilution series.)
The nature of test [2]: qHTS assay to test for compound auto fluorescence at 460 nm (blue) in HEK293 cell free culture (AID 720681). The essentials: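 Test compounds were pinned into cell-free culture medium (DMEM with 10% FBS) and fluorescence was read directly at Ex/Em 405/460 nm. Signals were expressed as fluorescence equivalents of triamterene, with DMSO vehicle as control.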
Test [3] can be described thus: qHTS assay to test for compound auto fluorescence at 535 nm (green) in HEK293 cell free culture (AID 720682). The essentials:
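Fluorescein serves as the green reference fluorophore; each compound's intrinsic emission at 535 nm (excitation 485 nm) is reported as an equivalent amount of that dye, measured in serum-containing DMEM without cells.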

Test [4] can be described thus: qHTS assay to test for compound auto fluorescence at 590 nm (red) in HEK293 cell free culture (AID 720683). The essentials:
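Tox21 10K library compounds were pinned into cell-free DMEM with 10% FBS and fluorescence was read at excitation 540 nm. Activity is expressed as Rose Bengal sodium equivalency.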

The nature of test [5]: qHTS assay to test for compound auto fluorescence at 590 nm (red) in HepG2 cell free culture (AID 720684). The essentials: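 Measured in medium alone (MEM containing 10% FBS) following pintool addition of compound; emission at 590 nm with 540 nm excitation, referenced to Rose Bengal sodium.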
Test [6] is described as follows: qHTS assay to test for compound auto fluorescence at 460 nm (blue) in HepG2 cell free culture (AID 720685). In outline: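 Compound (23 nL) or DMSO pinned into cell-free MEM with 10% FBS; blue fluorescence read at 405/460 nm excitation/emission, expressed as auto-fluorescence equivalency to triamterene.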
Test [7] can be described thus: qHTS assay to test for compound auto fluorescence at 535 nm (green) in HepG2 cell free culture (AID 720686).
Test [8] can be described thus: qHTS assay to test for compound auto fluorescence at 460 nm (blue) in HepG2 cells (AID 720687). The essentials: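 Cells (2,000/well in MEM with 10% FBS) attached overnight at 37 C, then were exposed to compound or DMSO for 1 hr at 37 C, 5% CO2. Fluorescence read at Ex/Em 405/460 nm, expressed as triamterene-equivalent signal.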
For test [9], the target named is Glucocorticoid receptor (Homo sapiens) (UniProt P04150). As to the kind of experiment: qHTS assay to identify small molecule agonists of the glucocorticoid receptor (GR) signaling pathway (AID 720691; active = well fitted activation curve with a large enough effect in the signal ratio in the repeat runs, not every such curve was filed as active; the % refers to the signal ratio). In outline: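 Reporter read-out: fluorescence intensity following 2 h room-temperature LiveBLAzer B/G FRET substrate loading. Prior step: GR-bla HeLa cells held 4 h, then treated 18 h at 37 C.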

A short description of test [10]: qHTS assay for identifying genotoxic compounds that show differential cytotoxicity against isogenic chicken DT40 cell lines with known DNA damage response pathways - wild type cell line (AID 743012). Also: nearly all actives have a fitted effect of over 60% in size. Also: potency is read from the fitted curve at half-maximal effect. The essentials:
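Using parental DT40 (300 cells/well), compounds delivered in DMSO incubate 40 h at 37 C/5% CO2. CellTiter-Glo reagent then stands 30 min at room temperature, and luminescence gives cell viability.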

Test [11] can be described thus: qHTS assay for identifying genotoxic compounds that show differential cytotoxicity against isogenic chicken DT40 cell lines with known DNA damage response pathways - Rev3 mutant cell line (AID 743014). Also: nearly all actives have a fitted effect of over 55% in size. Also: potency is read from the fitted curve at half-maximal effect.
The nature of test [12]: qHTS assay for identifying genotoxic compounds that show differential cytotoxicity against isogenic chicken DT40 cell lines with known DNA damage response pathways - Rad54/Ku70 mutant cell line (AID 743015). Also: nearly all actives have a fitted effect of over 60% in size. Also: potency is read from the fitted curve at half-maximal effect.
Test [13] in a line: qHTS assay to identify small molecule antagonists of the thyroid receptor (TR) signaling pathway - cell viability counter screen (AID 743064). Also: nearly all actives have a fitted effect of over 50% in size. Also: potency is read from the fitted curve at half-maximal effect. The essentials: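 Fluorescence from CellTiter-Fluor, added after 23.5 h exposure at 37 °C, reported viability of GH3.TRE-Luc cells co-treated with compound and 1 nM T3. Measured in the same wells as the luciferase TR readout.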
Test [14] concerns the target Glucocorticoid receptor (Homo sapiens) (UniProt P04150). As to the kind of experiment: qHTS assay to identify small molecule antagonists of the glucocorticoid receptor (GR) signaling pathway (AID 720692; active = well fitted inhibition curve with a large enough effect in the signal ratio in the repeat runs, not every such curve was filed as active; the % refers to the signal ratio). The essentials: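 Dexamethasone (5 nM final) stimulated a stably integrated GRE-beta-lactamase reporter in HeLa cells during 18 h co-incubation with compounds; signal was quantified as fluorescence intensity of B/G FRET substrate after 2 h.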

Test [15] can be described thus: qHTS assay to identify small molecule antagonists of the glucocorticoid receptor (GR) signaling pathway - cell viability counter screen (AID 720693). Also: nearly all actives have a fitted effect of over 55% in size.
Test [16] is described as follows: qHTS assay to identify small molecule antagonists of the androgen receptor (AR) signaling pathway - cell viability counter screen (AID 743033; also: nearly all actives have a fitted effect of over 45% in size).
The nature of test [17]: qHTS assay to identify small molecule antagonists of the androgen receptor (AR) signaling pathway using the MDA cell line - cell viability counter screen (AID 743041; also: nearly all actives have a fitted effect of over 45% in size). The essentials: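 Viability counter screen run alongside the AR antagonist reporter: cells seeded 5 h before compound, R1881 added, 16 h incubation at 37C without CO2, fluorescent CellTiter-Fluor signal quantified.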

Sequence of Glucocorticoid receptor (Homo sapiens) (P04150 whole entry, looked up): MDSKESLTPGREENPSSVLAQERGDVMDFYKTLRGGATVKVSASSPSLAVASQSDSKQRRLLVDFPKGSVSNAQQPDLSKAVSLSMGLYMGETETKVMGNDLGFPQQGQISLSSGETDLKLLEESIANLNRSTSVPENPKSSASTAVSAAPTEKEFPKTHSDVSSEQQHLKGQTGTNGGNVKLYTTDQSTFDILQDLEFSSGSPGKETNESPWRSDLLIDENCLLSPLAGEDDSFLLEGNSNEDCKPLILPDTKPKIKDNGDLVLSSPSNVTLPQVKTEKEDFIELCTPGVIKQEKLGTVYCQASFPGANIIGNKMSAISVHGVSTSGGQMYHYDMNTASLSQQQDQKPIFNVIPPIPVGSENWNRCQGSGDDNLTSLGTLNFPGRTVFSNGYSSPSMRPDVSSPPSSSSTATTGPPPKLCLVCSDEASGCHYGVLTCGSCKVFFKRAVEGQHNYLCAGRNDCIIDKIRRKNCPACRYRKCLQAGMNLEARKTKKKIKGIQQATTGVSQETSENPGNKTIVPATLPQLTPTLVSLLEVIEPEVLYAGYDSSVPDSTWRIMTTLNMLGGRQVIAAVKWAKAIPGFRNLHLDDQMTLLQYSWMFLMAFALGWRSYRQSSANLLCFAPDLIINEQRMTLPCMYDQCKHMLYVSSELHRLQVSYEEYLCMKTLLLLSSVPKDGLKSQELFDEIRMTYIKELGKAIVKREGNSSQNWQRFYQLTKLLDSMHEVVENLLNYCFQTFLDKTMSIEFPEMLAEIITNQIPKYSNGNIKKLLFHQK

`CN(CCCN1c2ccccc2CCc2ccccc21)CC(=O)c1ccc(Cl)cc1`: the compound was called inactive in test [1], in test [2], in test [3], in [4], in test [5] and in test [6]. For the same compound, the outcome in test [7] and in test [8] was inactive. The Potency entry in test [9] was “inactive”. Besides, the Potency in [10] is 9.44 µM (active); in test [11], 13.3 µM (active); in [12], 13.3 µM (active); in [13], 11.9 µM (active).

Regarding `ClC(Cl)Cl`, the call in test [1], in test [2], in test [3], in test [4], in test [5] and in [6] was inactive. In addition, the result in [7], in test [8], in test [15] and in test [16] was inactive. Also, the Potency entry in test [14], in test [10], in [11], in test [12], in test [17] and in test [13] was “inactive” each time.

As to `CC(C)NCC(O)COc1ccc(CCOCC2CC2)cc1` (stereo unspecified), the compound was classed as inactive in test [1], in [2], in test [3], in [4], in test [5] and in test [6]. Besides, the call in [7], in test [8] and in test [16] was inactive. In addition, the Potency entry in test [9], in [14], in test [17] and in [13] was “inactive” throughout. The Potency in test [10] and in test [12] was 29.8 µM (active) each time.

For the compound `Cc1cccc(C)c1NC(=O)CN1CCCCCC1`, the compound was called inactive in [1], in test [2], in test [3], in test [4], in test [5] and in [6]. In addition, the compound was called inactive in test [7], in test [8], in [15] and in [16]. Also, the Potency entry in test [9], in test [10], in [11], in [12], in [17] and in [13] was “inactive” throughout.

`C=CC1CO1` (stereo unspecified): the compound was called inactive in [1], in test [2], in test [3], in [4], in test [5] and in [6]. Moreover, the outcome in test [7], in test [8], in test [15] and in test [16] was inactive. Further, the Potency entry in test [9], in test [10], in test [11], in [12], in test [17] and in [13] was “inactive” each time.

In the case of `CCCCN1C[C@H](O)[C@@H](O)[C@H](O)[C@H]1CO`, the compound was classed as inactive in test [1], in [2], in test [3], in test [4], in [5] and in test [6]. Moreover, the outcome in test [7], in [8] and in test [16] was inactive. The Potency result in test [9], in [14], in test [10], in test [11], in test [12] and in test [17] was “inactive” in each case.

Turning to `CCCCCCCOC(=O)CCC`, the result in test [1], in test [2], in [3], in test [4], in test [5] and in test [6] was inactive. Besides, the compound was classed as inactive in test [7], in test [8], in [15] and in test [16]. For the same compound, the Potency result in test [9], in test [12], in test [17] and in test [13] was “inactive” throughout.

On to `CCOc1ccc(OCC)c(Cl)c1`, for which the result in test [1], in [2], in test [3], in test [4], in test [5] and in test [6] was inactive. Further, the compound was called inactive in [7], in test [8], in test [15] and in [16]. The Potency entry in [9], in [10], in [11], in [12], in [17] and in [13] was “inactive” throughout.
